Shown are actives, neighbours in structure and some others; about 6.8% of the full set was active somewhere.
NS3h inh CB = blocks HCV NS3 helicase binding to DNA; NS3h Cy5-dT15 DNA binding, fluorescence polarization; inhibition, % at 100 µM; 16,000 compounds, 1.6% hits; AID 687043;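 active means inhibition above the average over every tested compound plus 3 SD, cut at about 40% in these data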
Cy5 interf NS3h = Cy5 fluorescence interference, HCV helicase counter-screen | Cy5-dT15 DNA with NS3h; actives lie on both sides; signal over control mean, under 1 quenches | fluorescence interference ratio at 100 µM | 16,000 compounds, 6% hits | AID 720488;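 active means compound fluorescence over control fluorescence at most 0.8, a quencher, or at least a set upper limit, an enhancer; inactive means ratio between 0.8 and the set upper limit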
Starred values were filed as active, the others as inactive.

SMILES	NS3h inh CB	Cy5 interf NS3h
CC(NC(=O)NC(=O)c1cccc([N+](=O)[O-])c1)C1CC1 (stereo unspecified)	10	0.64*
COc1ccc(CCNC2CC(=O)N(c3ccc(C)cc3)C2=O)cc1OC (stereo unspecified)	2	1
O=[N+]([O-])c1ccc(N2CCOCC2)cc1[N+](=O)[O-]	-14	1.1
Cc1ccc(/C=C2\C(=O)NC(=S)N(c3ccc(Br)cc3)C2=O)o1	7	1.1
CCc1cc2c(=O)c(-c3nc4ccccc4s3)c(C)oc2cc1OS(C)(=O)=O	7	1.2*
CC(C)C(=O)Nc1ccc(N2CCOCC2)cc1	-2	1
CC1=NN(c2ccc(S(N)(=O)=O)cc2)C(=O)/C1=C\c1cccc(Br)c1	42*	0.81
COc1ccc(C(=O)CSc2nc3ccccc3c(=O)[nH]2)cc1	1	1.1
Cc1cc(Nc2cccc(F)c2)n2c(nc3ccccc32)c1C#N	2	1
Cc1cc(OCC(=O)Nc2ccc(F)c([N+](=O)[O-])c2)ccc1Cl	0	1.2*
O=C1c2cccc3cccc(c23)C(=O)N1/N=C\c1ccc(O)cc1	7	1
C=CCOc1ccc(/C=C2\SC(=S)N(c3ccc([N+](=O)[O-])cc3)C2=O)cc1OC	4	1
CC(C)OC(=O)c1cnn2c(C(F)(F)F)cc(-c3ccc(F)cc3)nc12	10	0.94
O=C(O)c1cc(NC(=O)c2ccc3c(c2)C(=O)N(N2C(=O)c4ccccc4C2=O)C3=O)cc(C(=O)O)c1	20	0.92
COc1ccc(OCC(=O)Nc2cccc(C(C)=O)c2)cc1	5	1.1
CCOc1cc(C(=S)N2CCOCC2)ccc1OS(=O)(=O)c1ccc(C)cc1	11	0.88
O=c1[nH]c(=O)n(Cc2ccccc2)c(O)c1C=C1C=CC=N1	11	0.77*
O=C(Nc1ccccc1Cl)C1CN(S(=O)(=O)c2ccccc2)CCN1S(=O)(=O)c1ccccc1 (stereo unspecified)	11	1.4*
CCCOc1ccc(/C=N\N2CCN(Cc3cccc4ccccc34)CC2)cc1	10	1.1
OC1CC(c2ccccc2)NC(c2ccco2)C1 (stereo unspecified)	-17	0.95
O=C(/C=C\Nc1ccccc1[N+](=O)[O-])c1ccc2c(c1)OCO2	48*	0.64*
O=C1C(=C/C(Br)=C/c2ccccc2)SC(=S)N1Cc1ccccc1	8	1.1
O=C(NC(=S)Nc1ccc(Cc2ccncc2)cc1)c1ccccc1	36	0.93
Cc1cccc(C(=O)Nc2nc3ccc(Br)cc3s2)c1	7	1.1
CCOc1ccccc1N1C(=O)NC(=O)/C(=C/C=C/c2ccco2)C1=O	43*	1.2
SMILES	NS3h inh CB	Cy5 interf NS3h
C/C(=N/N=C1\NC(=O)C(CC(=O)Nc2ccccc2C)S1)c1ccc(F)cc1 (stereo unspecified)	2	1
CCOc1cc(C=C2C(=O)NC(=S)NC2=O)ccc1OCCOc1ccccc1OC	15	0.94
COc1ccc2nc(NC(=O)c3ccc(OC)c(Br)c3)sc2c1	13	1.1
Cc1cc(=O)[nH]c(Nc2nc(C)c3cccc(C)c3n2)n1	36	1.1
O=C(COc1ccccc1)C(=C(O)c1ccccc1)c1nc2ccccc2[nH]1	-23	1.4*
CCOC(=O)CNC(=O)c1ccc(OC)cc1	4	0.71*
Cc1ccc(OCC(=O)Nc2cccc(I)c2)cc1	10	0.98
COc1cc([N+](=O)[O-])ccc1N1C(=O)C2C3C=CC(C4CC34)C2C1=O (stereo unspecified)	9	0.75*
O=C(Nc1cccc(C(F)(F)F)c1)c1nn2c(c1Br)NC(c1cccs1)CC2C(F)(F)F (stereo unspecified)	12	1
CCN(CC)CCCNC(=O)c1ccc(Cl)cc1	6	0.67*
CCC(=O)Oc1cc2oc(CC)c(-c3nc(C)cs3)c(=O)c2cc1CC	18	0.91
CCOC(=O)c1c(N)n(-c2ccccc2O)c2nc3ccccc3nc12	5	0.97
CCOc1ccccc1/C=C1/C(=O)NN(c2ccc(C)c(Cl)c2)C1=O	14	0.74*
CC(=C(C#N)C#N)c1ccc2c(c1)OCCO2	2	0.97
Cn1c(-c2nc3ccccc3n2C)nc2ccccc21	5	0.94
COc1ccc2ccccc2c1C1NC(=S)NC(C)=C1C(=O)Nc1cccc(Cl)c1 (stereo unspecified)	7	0.93
COCCCN1C(=O)/C(=C/c2ccc(N(C)C)cc2)SC1=S	31	1
CC1=NN(c2cccc(C(=O)O)c2)C(=O)/C1=C\c1ccc(-c2cc([N+](=O)[O-])ccc2C)o1	8	0.97
O=C(COc1cccc2ccccc12)Nc1ccncc1	8	0.8*
O=C(Nc1ccccc1F)c1ccc2nccnc2c1	-1	1
CC(Nc1cc(N2CCN(C)CC2)ccc1[N+](=O)[O-])c1ccc(Br)cc1 (stereo unspecified)	19	0.9
COCCNC(=O)Nc1ccc2nccnc2c1	3	1
CCCC1C(c2ccccc2)NC(c2ccccc2)C(C)C1(O)CCC (stereo unspecified)	16	1
CN(C1=NC(=O)S/C1=C\c1ccc([N+](=O)[O-])cc1)c1ccc(O)cc1	33	0.92
Cc1ccc(OCCNc2cc(N3CCN(C)CC3)ccc2[N+](=O)[O-])cc1C	21	0.61*
SMILES	NS3h inh CB	Cy5 interf NS3h
COc1ccc(N2C(=O)c3ccc(C(=O)Nc4ccccc4I)cc3C2=O)cc1	8	1
CCCC(=O)Nc1ccc2nn(-c3ccc(C)c(Cl)c3)nc2c1	2	1
CC(C)c1ccc(/C=C2\SC(=S)N(C3CCS(=O)(=O)C3)C2=O)cc1 (stereo unspecified)	-1	0.95
O=c1cc(-c2ccccc2)c2cc(Cl)ccc2[nH]1	-13	1.1
CC(=O)Nc1ccccc1NC(=O)c1ccccc1I	1	1
COc1cc(/C=C2/SC(=S)N(c3ccccc3)C2=O)ccc1OC(=O)c1cccc(C)c1	0	0.67*
CN(C(=O)Cc1ccccc1)c1ccccc1	-12	0.98
Cc1[nH]c2ccccc2c1/C=N\NC(=O)c1cccc([N+](=O)[O-])c1	-2	0.63*
N#Cc1cc([N+](=O)[O-])ccc1N=Cc1ccc(C#Cc2ccccc2)cc1	10	0.79*
O=C1NC(=S)N(c2ccccc2)C(=O)/C1=C/c1ccc(Br)cc1	-4	0.96
CCOc1cc(C=C2C(=O)NC(=S)NC2=O)ccc1OCc1ccccc1F	-2	0.81
O=C1C(Cl)=CC(=NS(=O)(=O)c2ccccc2)C=C1Br	32	0.66*
Cn1ccnc1SCC(=O)Nc1cccc(C(F)(F)F)c1	10	0.76*
O=C1CC(N2CCN(c3ncccn3)CC2)C(=O)N1c1ccc(Br)cc1 (stereo unspecified)	16	0.81
O=C(Nc1ccc(OCc2ccccc2)cc1)C(c1ccccc1)c1ccccc1	8	0.98

Assay outcomes (PubChem)
